18 compounds from PubChem BioAssay can be followed below.

Several values for one entry are separate records, joined by “and”; a condition that tells them apart may be missing. Identical values can stand only once. Inconclusive results are not listed. Activity calls are given as the source filed them. Unless noted, no stated cut-off is given here; in the data, active means inhibition above about 80%; inactive means the rest.

Test [1] is described as follows: liver-stage malaria parasite growth inhibition, primary screen, cell-based, HepG2, luciferase luminescence, HepG2 viability (AID 624349; in the data active means parasite load remaining mostly below about 12%, no sharp cut-off; inactive means mostly above about 10%;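 further: 100% = mean of DMSO negative control wells on the same plate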). Conditions: P. berghei liver stage in HepG2, luciferase luminescence, concentration not given here; parasite load remaining: stronger effect = lower value; viability: measured here: HepG2 viability without parasites.
Test [2] in a line: kinase inhibitors against Plasmodium liver-stage infection, cell-based, known kinase inhibitor set, luminescence, hepatoma host viability (AID 624392; call rule not given here;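 further: infected cells incubated roughly two days before readout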). Conditions: Plasmodium liver stage in hepatoma cells, luciferase luminescence, concentration not given here; liver cell % of control: measured here: host liver cell viability; parasite % of control: stronger effect = lower value.
A short description of test [3]: growth inhibition of DIPG glioma cells, dose response, cell-based, SU-DIPG-XIII, MIPE5.0, CellTiter-Glo, qHTS (AID 1347064; cut-off not given, nearly all actives have AC50 up to about 23 µM;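 on AC50: cells exposed to compound for 48 hours before the viability read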). Conditions: SU-DIPG-XIII viability, CellTiter-Glo ATP luminescence. For orientation: Cellular ATP, detected with luciferase, serves as a proxy for viable cell number.
Test [4] is described as follows: phospholipid biosynthesis inhibitors in animal cells, primary screen, cell-based, LOPAC library, screen 4 (AID 1347384; call rule not given here). To be noted: phospholipid biosynthesis inhibition screen, at 10 µM.
Test [5] in a line: CRL2098 osteosarcoma cell growth inhibition, synergistic combos for chromothripsis tumors, BGB or cisplatin IC20 combos (AID 1671454).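 Further: cells exposed for 96 h before readout; 0% = vehicle DMSO and 100% = killing by high DMSO.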 Conditions: CRL2098 osteosarcoma cells, drug combinations, stronger effect = higher value.
A short description of test [6]: HD-MB03 medulloblastoma cell growth inhibition, synergistic combos for chromothripsis tumors, BGB or cisplatin IC20 combos (AID 1671455; in the data active means inhibition above about 83%;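 further: 0% = vehicle DMSO and 100% = high DMSO as cytotoxic control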). Conditions: HD-MB03 medulloblastoma cells, stronger effect = higher value.
Test [7] in a line: UWB1.289 ovarian carcinoma cell growth inhibition, synergistic combos for chromothripsis tumors, BGB or cisplatin combos (AID 1671456).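 Further: cells exposed to compound for four days; 0% = vehicle DMSO and 100% = killing by high DMSO.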 Conditions: UWB1.289 ovarian carcinoma cells, stronger effect = higher value.
A short description of test [8]: LFS_MB_2R medulloblastoma cell growth inhibition, synergistic combos for chromothripsis tumors, cisplatin combos (AID 1671457).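 Further: cells exposed to compound for four days before readout.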 To be noted: LFS_MB_2R medulloblastoma cells, stronger effect = higher value.
Test [9] can be described thus: UWB1.289_BRCA1 ovarian cancer growth, cell-based, BGB or cisplatin combinations (AID 1671459). Conditions: UWB1.289 BRCA1 ovarian carcinoma, drug combinations, stronger effect = higher value.
A short description of test [10]: human astrocyte viability loss, single and combined drugs, cytotoxicity control for chromothriptic childhood tumor combination screen, cell-based, BGB or cisplatin IC20 combos (AID 1671460).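 Further: cells exposed to compounds for 96 hours before viability readout; 0% = vehicle and 100% = killing control.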 Conditions: Human astrocytes, drug combinations, stronger effect = higher value.
Test [11] is described as follows: viability rescue of complex I mutant cybrids, primary screen, cell-based, galactose medium, ATP luminescence (AID 1645843;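 active means z-score of at least 1.8 in each of two replicates, scored against plate mean and spread of sample wells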;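 further: positive z means more ATP and so rescue of galactose-driven cybrid death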). Conditions: complex I mutant cybrid cells, 72 h, stronger effect = higher value.
The target of test [12] is NAD(+) hydrolase SARM1 (Homo sapiens) (UniProt Q6SZW1). As to the kind of experiment: SARM1 TIR NADase inhibitors, cell lysate, NAD-Glo luminescence (AID 1508614;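 active means compound whose remaining NAD level is above about 45 nM, limit read from the data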). To be noted: SAM-TIR HEK293T lysate NADase, at 1 µM, stronger effect = higher value.
Test [13] addresses Mitogen-activated protein kinase 7 (Homo sapiens) (UniProt Q13164). The experiment in a line: ERK5 transactivation activators in reporter cells, primary screen, cell-based, HTS (AID 1508626;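 active means luciferase signal above three times the same-plate solvent-only control wells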;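 further: luciferase driven by Gal4-ERK5 fusion binding five Gal4 sites before minimal TATA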). To be noted: HeLa Gal4-ERK5 transactivation, 18 h, at 5 µM, stronger effect = higher value.
The mark [14] stands for this setting: measured here: combination with BGB at IC20, at 0.5 µM.
Where [15] appears, read: measured here: combination with cisplatin at IC20, at 0.5 µM.
Setting [16] is: measured here: combo with BGB at IC20, at 0.5 µM.
[17] abbreviates: measured here: combo with cisplatin at IC20, at 0.5 µM.
The mark [18] stands for this setting: measured here: inhibition with BGB combination, at 0.05 µM.
[19] abbreviates: measured here: inhibition with cisplatin combination, at 0.05 µM.
The mark [20] stands for this setting: measured here: combination with cisplatin, at 0.5 µM.
Where [21] appears, read: measured here: combination with cisplatin, at 5 µM.
Setting [22] is: BGB combination, concentration series, at 5 µM.
Where [23] appears, read: cisplatin combination, concentration series, at 5 µM.
Setting [24] is: measured here: combo with BGB IC20, at 0.5 µM.
[25] abbreviates: measured here: combo with cisplatin IC20, at 0.5 µM.

Sequence of NAD(+) hydrolase SARM1 (Homo sapiens) (Q6SZW1 whole entry, looked up, the tested form may be a part): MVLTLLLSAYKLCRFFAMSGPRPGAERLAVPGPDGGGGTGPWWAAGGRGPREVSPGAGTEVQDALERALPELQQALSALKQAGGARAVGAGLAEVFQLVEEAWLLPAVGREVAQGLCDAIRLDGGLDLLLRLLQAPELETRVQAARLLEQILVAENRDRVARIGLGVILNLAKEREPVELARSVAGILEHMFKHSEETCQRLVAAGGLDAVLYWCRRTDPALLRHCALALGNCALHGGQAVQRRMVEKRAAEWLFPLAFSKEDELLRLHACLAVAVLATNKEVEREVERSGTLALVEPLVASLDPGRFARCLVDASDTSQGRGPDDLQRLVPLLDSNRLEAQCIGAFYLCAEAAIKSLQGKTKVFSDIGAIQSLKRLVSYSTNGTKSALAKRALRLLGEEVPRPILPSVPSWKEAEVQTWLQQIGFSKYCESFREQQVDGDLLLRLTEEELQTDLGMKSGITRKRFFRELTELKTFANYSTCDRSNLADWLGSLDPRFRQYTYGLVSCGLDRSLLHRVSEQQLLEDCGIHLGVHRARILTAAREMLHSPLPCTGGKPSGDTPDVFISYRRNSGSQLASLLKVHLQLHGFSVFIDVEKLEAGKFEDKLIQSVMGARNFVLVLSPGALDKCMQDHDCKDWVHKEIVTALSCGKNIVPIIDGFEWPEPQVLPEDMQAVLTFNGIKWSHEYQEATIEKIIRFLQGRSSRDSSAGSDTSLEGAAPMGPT
Sequence of Mitogen-activated protein kinase 7 (Homo sapiens) (Q13164 whole entry, looked up, the tested form may be a part): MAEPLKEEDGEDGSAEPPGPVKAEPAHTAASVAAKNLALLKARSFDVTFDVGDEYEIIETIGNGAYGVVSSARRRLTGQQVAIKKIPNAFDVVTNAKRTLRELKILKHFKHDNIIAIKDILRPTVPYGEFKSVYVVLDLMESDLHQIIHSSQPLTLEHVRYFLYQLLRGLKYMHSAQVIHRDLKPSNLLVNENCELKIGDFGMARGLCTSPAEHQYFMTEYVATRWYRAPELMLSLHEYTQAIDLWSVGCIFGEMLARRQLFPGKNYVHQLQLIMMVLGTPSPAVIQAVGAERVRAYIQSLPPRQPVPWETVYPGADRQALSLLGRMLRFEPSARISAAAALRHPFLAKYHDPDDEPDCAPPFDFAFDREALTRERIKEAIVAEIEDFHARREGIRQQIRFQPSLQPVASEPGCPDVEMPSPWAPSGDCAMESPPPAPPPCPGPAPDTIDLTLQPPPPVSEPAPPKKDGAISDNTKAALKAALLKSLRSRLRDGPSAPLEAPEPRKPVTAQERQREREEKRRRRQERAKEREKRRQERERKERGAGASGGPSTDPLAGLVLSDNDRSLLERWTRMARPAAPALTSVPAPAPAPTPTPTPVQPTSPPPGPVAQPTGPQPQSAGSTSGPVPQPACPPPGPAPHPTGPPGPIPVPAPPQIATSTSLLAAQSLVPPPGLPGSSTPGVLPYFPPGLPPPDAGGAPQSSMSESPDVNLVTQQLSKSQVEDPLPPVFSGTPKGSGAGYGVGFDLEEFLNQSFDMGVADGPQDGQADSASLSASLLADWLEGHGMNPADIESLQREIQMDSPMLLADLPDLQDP

As usually defined, the viability is the share of living cells, or the viability signal relative to a control. Take `Cc1cc(C(C)Nc2ccccc2)c2nc(N3CCOCC3)cc(=O)n2c1` (stereo not given): in test [1], the parasite load remaining was 33.1% (inactive) and the viability came to 62.4%. In addition, in [2], the liver cell % of control was 99% and 87.4% and 105%; the parasite % of control was 84.7% (inactive) and 70.8% (inactive) and 54.4% (inactive).

Take `COc1ccc(Cc2nccc3cc(OC)c(OC)cc23)cc1OC`: the result in test [3] and in [4] was inactive.

For the compound `Cn1cc(-c2ccc3nnc(C(F)(F)c4ccc5ncccc5c4)n3n2)cn1`, in test [2], the liver cell % of control was 86.8% and 81.6% and 92.2%; the parasite % of control is 347% (inactive) and 352% (inactive) and 281% (inactive).

Broadly, the AC50 is the concentration giving half of the maximal activity seen. Turning to `CC(C)(Cc1ccc2ccccc2c1)NC[C@@H](O)COc1cccc(Cl)c1C#N`, the AC50 in [3] is 8.33 µM (active).

As for `COc1cc(Oc2ccnc3cc(OC)c(OC)cc23)ccc1NC(=O)NC(C)c1nccs1` (stereo not given), in test [2], the liver cell % of control is 91.8% and 94.8% and 112%; the parasite % of control is 110% (inactive) and 137% (inactive) and 49.5% (inactive). In test [3], the compound was called inactive.

On to `C=C1c2cccc(O)c2C(O)=C2C(=O)[C@@]3(O)C(O)=C(C(N)=O)C(=O)[C@@H](N(C)C)[C@@H]3[C@@H](O)[C@H]12`, for which the result in test [3] was inactive.

Usually inhibition stands for the drop in the measured response relative to a control, in per cent. With `COc1cc2ncnc(-n3nc(-c4ccccn4)nc3N)c2cc1OC`, the inhibition is -78.1% (inactive) in test [5] (at 0.5 µM); -51.1% in [5] (setting [14]); -60.2% in [5] (setting [15]); -15.7% (inactive) in test [6] (at 0.5 µM); -13.6% in test [6] (setting [16]); -21.1% in test [6] (setting [17]). For the same compound, the inhibition in test [7] (at 0.5 µM) is -16.4% (inactive); in [7] (setting [18]) it was -29.1%; in test [7] (setting [19]), -13.1%; in test [8] (at 0.5 µM), -18.6% (inactive); in test [8] (setting [20]), -13.8%; in test [8] (setting [21]), 1.78%. For the same compound, the inhibition is 15% in [9] (setting [22]); -15.7% (inactive) in test [9] (at 0.5 µM); 9.66% in test [9] (setting [23]); 6.38% (inactive) in test [10] (at 0.5 µM); 7.82% in test [10] (setting [24]); -1.55% in [10] (setting [25]).

On to `Cc1cnc(CNC(=O)c2c(=O)c3ccc(N4CCCN(C)CC4)nc3n3c2sc2ccccc23)cn1`, for which the outcome in [3] was inactive. The inhibition in [5] (at 0.5 µM) is 31.8% (inactive) and -46.4% (inactive); in test [5] (setting [14]), 40.6% and -32.3%; in test [5] (setting [15]), 37% and -70.3%; in test [6] (at 0.5 µM) it was 51.2% (inactive) and 21.9% (inactive); in [6] (setting [16]), 53.1% and 31.3%; in test [6] (setting [17]), 36.7% and 11.5%. Further, the inhibition in test [7] (at 0.5 µM) is 39.7% (inactive) and 9.86% (inactive); in test [7] (setting [18]) it was -5.3% and -40%; in test [7] (setting [19]), -10.5% and -7.68%; in test [8] (at 0.5 µM), -14.9% (inactive) and -31.5% (inactive); in test [8] (setting [20]), -16.1% and -30.8%; in [8] (setting [21]), 108% and -28.8%. Also, the inhibition in test [9] (setting [22]) was 117% and 38.3%; in test [9] (at 0.5 µM), 44.8% (inactive) and 2% (inactive); in [9] (setting [23]) it was 122% and 71.6%; in test [10] (at 0.5 µM) it was 45.8% (inactive) and 19.7% (inactive); in test [10] (setting [24]) it was 41.5% and 16.4%; in test [10] (setting [25]) it was 31.2% and 2.96%.

On to `COc1cc(OC2CCN(C)CC2)ccc1Nc1ncc2c(n1)n(C1CCCC1)c(=O)n2C`, for which the AC50 in test [3] is 18.6 µM (active).

`COCCNCCCn1c(C(=O)CF)c(-c2ccc(C)cc2)c2c(N)ncnc21`: the parasite % of control in test [2] was 34.2% (inactive) and 108% (inactive) and 115% (inactive). Besides, in [3], the result was inactive.

For `O=C(O)C1(Cc2cccc(Nc3nccs3)n2)CCC(Oc2cccc(Cl)c2F)CC1` (stereo not given), the outcome in test [3] was inactive.

Consider `CC(C)OC(=O)C1=CN(C(=O)c2ccc(F)c(F)c2)CC(C)(C)c2c1[nH]c1ccccc21`, for which the call in test [3] was inactive.

For `O=C1C(CCC(O)c2ccc(F)cc2)C(c2ccc(O)cc2)N1c1ccc(F)cc1` (stereo not given), the z-score in test [11] is -0.345 (inactive).

On to `COc1ccc(COc2cc3oc(=O)c4cc(C(C)O)ccc4c3cc2OC)cc1` (stereo not given), for which the compound was called inactive in test [3].

Take `CCn1c(-c2nonc2N)nc2c(C#CC(C)(C)O)ncc(OC[C@H]3CCCNC3)c21`: the half-maximal activity concentration (AC50) in test [3] was 2.63 µM (active).

With `CCC(=O)OCC(=O)[C@@]1(OC(=O)CC)[C@@H](C)C[C@H]2[C@@H]3CCC4=CC(=O)C=C[C@]4(C)[C@@]3(F)[C@@H](O)C[C@@]21C`, in test [12], the remaining NAD is 10 nM (inactive). Also, the luciferase signal in test [13] was 156 AU (inactive).

For the compound `CS(=O)(=O)N(Cc1ccco1)CC(O)Cn1c2ccccc2c2ccccc21` (stereo not given), in test [3], the compound was classed as inactive.

As to `CC(C)(C)OC(=O)Nc1ccc(-c2cc(C(=O)NCCCCCCC(=O)NO)no2)cc1`, the AC50 in [3] is 1.86 µM (active). The inhibition in test [5] (at 0.5 µM) is -72.5% (inactive) and -77.6% (inactive); in test [5] (setting [14]), -95.4% and -52.6%; in test [5] (setting [15]) it was -69.5% and -63.5%; in test [6] (at 0.5 µM), 9.94% (inactive) and 21.1% (inactive); in test [6] (setting [16]), 2.31% and 13%; in test [6] (setting [17]), 19.2% and 51.1%. Moreover, the inhibition in test [7] (at 0.5 µM) was -1.75% (inactive) and 9.21% (inactive); in test [7] (setting [18]), -25.1% and -31.2%; in test [7] (setting [19]), -18.4% and -19.7%; in test [8] (at 0.5 µM), -15% (inactive) and -8.72% (inactive); in test [8] (setting [20]), -1.56% and 8.91%; in [8] (setting [21]) it was 69.3% and 57.6%. For the same compound, the inhibition in test [9] (setting [22]) was 81.5% and 72.3%; in test [9] (at 0.5 µM), -3.45% (inactive) and 2.97% (inactive); in test [9] (setting [23]), 90.6% and 89.6%; in test [10] (at 0.5 µM), 10.3% (inactive) and 12.5% (inactive); in test [10] (setting [24]), 8.87% and 11.7%; in test [10] (setting [25]) it was 7.42% and 16.9%.
